The source of these data is the supplement of paper PMC10338343.

± gives the standard deviation.

The subject of the assay is MILI (PIWIL2) piRISC loaded with piRNA #1 (26 nt). Nature of the assay: pre-steady-state target cleavage rate (min^-1); guide: piRNA #1 5'p-UGAGGUAGUAGGUUGUAUAGUAUCCA; MIWI and MILI are mouse PIWI proteins and EfPiwi is from a freshwater sponge; tags in brackets are library labels; higher = faster piRNA-guided slicing of the target. As to conditions: auxiliary factor: 500 nM mouse GTSF1. As to the method:
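Cleave-'n-Seq: a library of target RNAs (target site embedded in constant flanks, ACAGCATTCCGCGTTAGTGATATCCG... 5' flank; DNA-blocked outside the site) at 0.1 nM was incubated with 1 nM active mouse MILI or MIWI piRISC (synthetic 5'-monophosphorylated piRNA guide) with or without 500 nM mouse GTSF1 at 33 °C for 1 min to 16 h. Uncleaved targets were sequenced and normalised to non-target controls, and the pooled three trials were fitted to a burst-and-steady-state model to give the pre-steady-state cleavage rate (min^-1; k3 is constrained to at most 1e-4). Sequence is the target site only; target names encode pairing extent (gX:gY) and contiguous / 1-mismatch / 2-mismatch / bulge geometry. Fits with R² ≤ 0 are excluded.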
In the case of GGAGACCUAUGAUUACAACCUACUUCCUCA, the “pre-steady-state target cleavage rate” value was found to be 0.00303 ± 0.0022.
As for “GGAGACCUAUCUAUACAAGGAUGAUGGAGA [g13:g20:cont:t1A]”, the “pre-steady-state target cleavage rate” value was below 0.0001.
Regarding GGAGACGAUACUAUACAACCAACUACCACA, the “pre-steady-state target cleavage rate” value was 0.00835 ± 0.0032.
The same measure for GGAGACCUUACUUUACAACCUACUACCUGA: 0.0835 ± 0.014; for GGAGACCUAACUUACAACCUACUACCUCA: 0.0068 ± 0.0056.
For GGAGACCUAACUAUACUACCUUCUACCUCA the value was 0.00544 ± 0.0042.
The same measure for GGAGUGGAUCACUAUACAACCUACUACCUCA: 0.0867 ± 0.025; for GGAGACGAUUCUUUACAACCUACUACCUCA: 0.152 ± 0.011; for GGAGACGAUACUAAACAUCCUACUACCUCA: 0.267 ± 0.021.
In the case of GGAGACGAAACUAUACUACCUACUACCUCA, the “pre-steady-state target cleavage rate” value was 0.132 ± 0.02.
Consider GGAGACCUAACUAUACAACCUACUUCCUGA, for which the “pre-steady-state target cleavage rate” value amounted to 0.0081 ± 0.0069.
As to GGAGACCUAUAUAUACAACCUACUACCUCA, the “pre-steady-state target cleavage rate” value was 0.0406 ± 0.0075.
In the case of GGAGACCUAUGAAGACAACCUACUACCUCA, the “pre-steady-state target cleavage rate” value stood at 0.00824 ± 0.0032.
For GGAGACCUAUGUAUACAACCUACUACCUA the value was 0.044 ± 0.0064.
For GGAGAGGAUACUCAUACAACCUACUACCUCA the value was 0.149 ± 0.015.
Regarding GGAGACCUAUGAUAUGUACCUACUAGGACA, the “pre-steady-state target cleavage rate” value is below 0.0001.
For GGAGAGGAUACUAUACUACCUACUACCUGA the value was 0.0973 ± 0.013; for GGAGUGAUACUAUACAACCUACUACCUCA, 0.174 ± 0.011; for GGAGACGAUACUAUUCAACCUACUUCCUCA, 0.0306 ± 0.0097.
For GGAGACCUAUGAUAUGUUCCUACUUCCUCA the value was below 0.0001; for GGAGACCUAUGAUUACAACGUACUUCCUCA, 0.00374 ± 0.0031.
For GGAGACCUAUCUAUACAACCUACUGACCUCA the value was 0.066 ± 0.012; for GGAGACCUUACUAUACAACCUACUGACCUCA, 0.107 ± 0.017.
For the sequence GGAGACCUAACUCAUACAACCUACUACCUCA, the “pre-steady-state target cleavage rate” value came out at 0.0742 ± 0.033.
For GGAGACCUAUGAUAUGUUGCUUGAACCUCA the value was below 0.0001.
For GGAGUGCAUACUAUACAACCUACAACCUCA the value was 0.0916 ± 0.01; for GGAGUAGGAUACUAUACAACCUACUACCUCA, 0.145 ± 0.016.
The same measure for GGAGUGGAUACUUUACAACCUACUAGCUCA: 0.0406 ± 0.0075.
For the sequence GGAGACCUAUGAUAACAACCCACUACCUCA, the “pre-steady-state target cleavage rate” value was determined as 0.00347 ± 0.0029.
For GGAGACCUUUGUAUACAACCUACUACCUCA the value was 0.0347 ± 0.0065; for GGAGACCAAACUUUACAACCUACUACCUCA, 0.137 ± 0.034; for GGAGUGGAUACUAAACAACCUACUACCUGA, 0.0827 ± 0.012.
On to GGAGACCUAACUAUGACAACCUACUACCUCA, for which the “pre-steady-state target cleavage rate” value was found to be 0.0415 ± 0.0097.
Consider GGAGACCUUACUAAUCAACCUACUACCUCA, for which the “pre-steady-state target cleavage rate” value was 0.11 ± 0.016.
For GGAGACCUAUGAUAUGUACCUACUAGCACA the value was below 0.0001.
The same measure for GGAGAGAGAUACUAUACAACCUACUACCUCA: 0.201 ± 0.013.
For the sequence GGAGACCAUUCUAUUCAACCUACUACCUCA, the “pre-steady-state target cleavage rate” value was 0.102 ± 0.012.
On to GGAGACCAUAUUAUACAACCUACUACCUCA, for which the “pre-steady-state target cleavage rate” value is 0.188 ± 0.015.
The same measure for GGAGACCUAUCUAUACAACCAUACUACCUCA: 0.0049 ± 0.0031.
For GGAGACCAUACUAUACAACCUAACUACCUCA the value was 0.0248 ± 0.0049.
